PubChem BioAssay (Tox21)
Inconclusive results are not listed. Unmarked numbers belong to inactive results. Calls of active or inactive are those of the source. Calls come from the whole dose curve; as a rule, active = well fitted curve in the direction sought with a large enough effect in the repeat runs; inconclusive = weak or mixed curves; inactive = no such curve, though single readings can be large; an effect the other way counts as inactive or inconclusive.

system: not listed separately; experiment: qHTS assay to identify aromatase inhibitors - cell viability counter screen (AID 743084); settings: MCF-7 aro ERE viability, CellTiter-Fluor, 24 h; series mostly up to 70.3 µM; activity change, negative = cytotoxicity: at the top concentration;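 note: cells stimulated with testosterone during compound exposure; nearly all actives have a fitted effect of over 55% in size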
% is set by controls: 0 for no effect and ±100 for the full control effect.

SMILES	activity change, negative = cytotoxicity	Potency
C=C[C@@H](C)CCC=C(C)C	10.8%	–
CCC(=O)c1ccc(O)cc1	16.5%	–
CN[C@@H]1[C@@H](O)[C@@H](O[C@@H]2[C@H](O)[C@H](O[C@H]3OC(CN)=CC[C@H]3N)[C@@H](N)C[C@H]2N)OCC1(C)O (some centres undefined)	1.86%	–
CCc1nccnc1C	13.9%	–
CCCCOC(=O)C(=O)OCCCC	-1.91%	–
CC(C)COC(=O)CCCCC(=O)OCC(C)C	-7.93%	–
Cc1cc(O)c2c(c1)C(=O)c1cccc(O)c1C2=O	0.57%	–
O=CN1CCOCC1	-0.231%	–
OCCCCCCCl	3.64% [at 95 µM]	–
C[C@H](CCC(=O)NCC(=O)O)[C@H]1CC[C@H]2[C@@H]3[C@H](O)C[C@@H]4C[C@H](O)CC[C@]4(C)[C@H]3C[C@H](O)[C@]12C	0.952%	–
O=C1NC2NC(=O)NC2N1 (centres undefined)	6.34%	–
CCOC(=O)CCc1ccccc1	-2.07%	–
Cc1ccccc1OCC1CO1 (centres undefined)	-5.59% [at 95 µM]	–
O=c1[nH]c(=O)c2[nH]c(=O)[nH]c2[nH]1	–	inactive
Cc1cccc(Nc2ccncc2S(=O)(=O)NC(=O)NC(C)C)c1	6.18% [at 32.5 µM]	–
CC1=CC[C@H](CC=O)C1(C)C	7.27%	–
OC(CCN1CCCCC1)(c1ccccc1)c1ccccc1	-16.6%	–
NS(=O)(=O)c1cc2c(cc1Cl)NC(CC1CCCC1)NS2(=O)=O (centres undefined)	9.89% [at 32.5 µM]	–
COc1cccc2sc(N)nc12	-13.1% [at 95 µM]	–

SMILES	activity change, negative = cytotoxicity	Potency
CN(C)CCCNCCC#N	8.87%	–
CCC(O)C(C)(C)C (centres undefined)	0.143% [at 95 µM]	–
C=CCOC(=O)c1ccc(C(=O)OCC=C)c(C(=O)OCC=C)c1	-4.55%	–
C=C(C)[C@@H]1CC[C@@H](C)C[C@@H]1O	-18.3%	–
Nc1ccc(/C=C/c2ccc(N)cc2S(=O)(=O)O)c(S(=O)(=O)O)c1	-16.2%	–
CC(Cl)COP(=O)(OCC(C)Cl)OCC(C)Cl (centres undefined)	9.89%	–
CCNC(=O)NCCCOc1cccc(CN2CCCCC2)c1	-0.45%	–
Cc1ncc([N+](=O)[O-])n1CC(O)CCl (centres undefined)	-0.369% [at 32.5 µM]	–
COCCOCCOCCOC	20.1%	–
CCCCC/C=C/CC(=O)OC	12.6%	–
O=C(c1ccc2c(c1)C(=O)OC2=O)c1ccc2c(c1)C(=O)OC2=O	13.5%	–
NC(=O)NC(=O)Cc1ccccc1	12.1%	–
CCOC(=O)CC(CC(=O)OCC)(OC(C)=O)C(=O)OCC	2.03%	–
CCC1COC(=O)O1 (centres undefined)	15.1%	–
COCC(=O)Nc1c(I)c(C(=O)NCC(O)CO)c(I)c(C(=O)N(C)CC(O)CO)c1I (centres undefined)	-7.24% [at 32.5 µM]	–
CCS(=O)(=O)CCn1c([N+](=O)[O-])cnc1C	11.1% [at 32.5 µM]	–
NC(=O)NNC(N)=O	5.48%	–
Cc1ccccc1C	1.46% [at 95 µM]	–

molecular target: Aryl hydrocarbon receptor (Homo sapiens) (UniProt P35869); experiment: qHTS assay to identify small molecule that activate the aryl hydrocarbon receptor (AhR) signaling pathway (AID 743085); settings: HepG2 AhR-luc (HG2L7.5c1), luciferase, 24 h; series mostly up to 70.3 µM; activation: at the top concentration; note: nearly all actives have a fitted effect of over 15% in size; note: potency is the fitted concentration of half-maximal effect;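 for activation: HG2L7.5c1 human HepG2 liver cells with stably integrated DRE-driven firefly reporter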
In short: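 Measured in HG2L7.5c1 cells: CellTiter-Fluor signal (30 min incubation, 37C) for viability, then luciferase luminescence (30 min, room temperature). Compound contact time was 24 h at 37C, following a 5 h pre-incubation.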

Sequence of Aryl hydrocarbon receptor (Homo sapiens) (P35869 whole entry, looked up): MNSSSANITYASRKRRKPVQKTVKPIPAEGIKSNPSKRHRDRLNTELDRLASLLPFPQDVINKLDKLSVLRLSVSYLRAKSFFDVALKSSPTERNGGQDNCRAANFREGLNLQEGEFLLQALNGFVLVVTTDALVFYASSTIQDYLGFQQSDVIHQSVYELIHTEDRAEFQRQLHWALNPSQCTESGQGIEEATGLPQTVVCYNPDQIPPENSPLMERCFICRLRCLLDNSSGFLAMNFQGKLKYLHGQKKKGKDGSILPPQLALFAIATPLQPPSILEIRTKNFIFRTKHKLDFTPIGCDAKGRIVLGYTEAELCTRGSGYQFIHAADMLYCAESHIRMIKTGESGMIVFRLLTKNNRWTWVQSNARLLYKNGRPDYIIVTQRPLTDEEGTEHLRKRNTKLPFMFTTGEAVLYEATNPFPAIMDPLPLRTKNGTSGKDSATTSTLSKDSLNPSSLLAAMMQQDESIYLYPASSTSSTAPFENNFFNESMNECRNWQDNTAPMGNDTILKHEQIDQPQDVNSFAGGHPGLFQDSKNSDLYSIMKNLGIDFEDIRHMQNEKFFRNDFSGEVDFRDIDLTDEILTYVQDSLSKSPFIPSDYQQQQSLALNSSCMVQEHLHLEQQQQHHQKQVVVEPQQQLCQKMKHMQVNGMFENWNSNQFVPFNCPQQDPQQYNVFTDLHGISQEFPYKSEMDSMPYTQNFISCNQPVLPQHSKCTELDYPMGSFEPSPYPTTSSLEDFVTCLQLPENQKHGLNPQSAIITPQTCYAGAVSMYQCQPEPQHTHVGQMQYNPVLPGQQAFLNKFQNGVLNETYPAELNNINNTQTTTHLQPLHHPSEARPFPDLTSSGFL

SMILES	activation	Potency
C=C[C@@H](C)CCC=C(C)C	-0.648%	–
CCC(=O)c1ccc(O)cc1	4.9%	–
CN[C@@H]1[C@@H](O)[C@@H](O[C@@H]2[C@H](O)[C@H](O[C@H]3OC(CN)=CC[C@H]3N)[C@@H](N)C[C@H]2N)OCC1(C)O (some centres undefined)	-1.3%	–
CCc1nccnc1C	-0.649%	–
CCCCOC(=O)C(=O)OCCCC	-0.179%	–
CC(C)COC(=O)CCCCC(=O)OCC(C)C	-0.945%	–
Cc1cc(O)c2c(c1)C(=O)c1cccc(O)c1C2=O	–	26.7 µM (active)
O=CN1CCOCC1	-1.39%	–
OCCCCCCCl	-0.479% [at 95 µM]	–
C[C@H](CCC(=O)NCC(=O)O)[C@H]1CC[C@H]2[C@@H]3[C@H](O)C[C@@H]4C[C@H](O)CC[C@]4(C)[C@H]3C[C@H](O)[C@]12C	1.01%	–
O=C1NC2NC(=O)NC2N1 (centres undefined)	3.07%	–
CCOC(=O)CCc1ccccc1	-0.482%	–
Cc1ccccc1OCC1CO1 (centres undefined)	-0.826% [at 95 µM]	–
O=c1[nH]c(=O)c2[nH]c(=O)[nH]c2[nH]1	–	inactive
Cc1cccc(Nc2ccncc2S(=O)(=O)NC(=O)NC(C)C)c1	-0.969% [at 32.5 µM]	–
CC1=CC[C@H](CC=O)C1(C)C	-1.31%	–
OC(CCN1CCCCC1)(c1ccccc1)c1ccccc1	–	21.1 µM (active)
NS(=O)(=O)c1cc2c(cc1Cl)NC(CC1CCCC1)NS2(=O)=O (centres undefined)	0.531% [at 32.5 µM]	–
COc1cccc2sc(N)nc12	–	27.5 µM (active)

SMILES	activation	Potency
CN(C)CCCNCCC#N	-1.31%	–
CCC(O)C(C)(C)C (centres undefined)	-1.24% [at 95 µM]	–
C=CCOC(=O)c1ccc(C(=O)OCC=C)c(C(=O)OCC=C)c1	0.48%	–
C=C(C)[C@@H]1CC[C@@H](C)C[C@@H]1O	-0.677%	–
Nc1ccc(/C=C/c2ccc(N)cc2S(=O)(=O)O)c(S(=O)(=O)O)c1	7.11%	–
CC(Cl)COP(=O)(OCC(C)Cl)OCC(C)Cl (centres undefined)	3.03%	–
CCNC(=O)NCCCOc1cccc(CN2CCCCC2)c1	-1.63%	–
Cc1ncc([N+](=O)[O-])n1CC(O)CCl (centres undefined)	-0.32% [at 32.5 µM]	–
COCCOCCOCCOC	-0.55%	–
CCCCC/C=C/CC(=O)OC	-1.75%	–
O=C(c1ccc2c(c1)C(=O)OC2=O)c1ccc2c(c1)C(=O)OC2=O	-1.5%	–
NC(=O)NC(=O)Cc1ccccc1	-1%	–
CCOC(=O)CC(CC(=O)OCC)(OC(C)=O)C(=O)OCC	-1.18%	–
CCC1COC(=O)O1 (centres undefined)	1.31%	–
COCC(=O)Nc1c(I)c(C(=O)NCC(O)CO)c(I)c(C(=O)N(C)CC(O)CO)c1I (centres undefined)	-0.898% [at 32.5 µM]	–
CCS(=O)(=O)CCn1c([N+](=O)[O-])cnc1C	-0.0762% [at 32.5 µM]	–
NC(=O)NNC(N)=O	0.274%	–
Cc1ccccc1C	-1.29% [at 95 µM]	–
